Compounds with a hit are over-represented: about 6.7% of the library has one in this group of screens.
PINK1 expr mod – PINK1 expression modulation; PINK1 immunofluorescence, high-content cytometry, 24 h; Potency, µM (titrated, usually from 76.6 µM), usual class: activators; 410,000 compounds, 0.2% hits; active means well fitted activation curve with a large enough effect; inconclusive means small, poorly fitted or top-dose-only effect; cell line not stated here; further: nearly all actives have a fitted effect of over 65% in size
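Readout is PINK1 immunofluorescence, quantified alongside mitochondrial, cell and nuclear markers by laser-scanning microplate cytometry. Cells from a stable line were exposed to compound titrations (5 concentrations) for 24 hours, with CCCP controls.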
KB-V1 MDR tox – KB-V1 MDR subline cytotoxicity; KB-V1 MDR cells viability, CellTiter-Glo, 72 h; Potency, µM (titrated, usually from 46.1 µM), most hits filed as cytotoxic; 400,000 compounds, 3.4% hits; further: nearly all actives have a fitted effect of over 60% in size
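Readout: CellTiter-Glo luminescence, 10 min after addition. Cells: KB-V1 MDR subline, 72 h at 37 degrees C with compound. Analysis: corrected, normalized data fitted to concentration-effect curves.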
KB-3-1 cytotox – kills parental KB-3-1 adenocarcinoma cells | 400,000 compounds, 1.4% hits | KB-3-1 viability, CellTiter-Glo ATP luminescence, 72 h | AID 1347075 | Potency, µM (top dose mostly 46.1 µM), most hits filed as cytotoxic; further: nearly all actives have a fitted effect of over 60% in size
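Cytotoxicity measured as CellTiter-Glo luminescence after 72 h at 37 C. Compound titrations were pinned onto drug-naive KB-3-1 parental adenocarcinoma cells grown in DMEM with 10% FBS, and normalized data fitted to concentration-response curves.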
MCF10A rerep – inducers of DNA re-replication in MCF 10A breast cells | AID 624296 | Potency, µM (titrated, usually from 46.1 µM), hits mostly activators | MCF 10A DNA re-replication, Hoechst nuclear intensity, 48 h | 350,000 compounds, 2.9% hits; further: nearly all actives have a fitted effect of over 50% in size
SW480 rerep – DNA re-replication induction in SW480 cells. 340,000 compounds, 1.8% hits. Potency, µM (highest dose often 46.1 µM), most hits filed as activators. SW480 DNA re-replication, Hoechst DNA content imaging, 48 h; further: nearly all actives have a fitted effect of over 55% in size
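Per well, 250 cells were exposed to pinned compound for 48 hr. Nuclear DNA was visualised with Hoechst (40 min, 37 C) and total object intensity recorded by fluorescence scanning.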
Hits are given with their value; – = inactive; ? = inconclusive; · = not tested or not shown; [ ] = another dose, or the depositor's remark. Unless noted, the call rests on the fitted dose curve; in most records, active means well fitted curve in the direction sought with a large enough effect; inconclusive means small, poorly fitted or top-dose-only effect, or another doubt; inactive means no such curve, though single readings can be large; an effect the other way counts as inactive or inconclusive.

SMILES | PINK1 expr mod | KB-V1 MDR tox | KB-3-1 cytotox | MCF10A rerep | SW480 rerep
Cc1ccc(Cl)cc1-c1cc(C(=O)N2CCN(c3ccncc3)CC2)[nH]n1 | – | – | – | · | ·
Fc1cccc2sc(Nc3nnc(-c4ccco4)o3)nc12 | – | 9.2µM | ? | 7.31µM | ?
CCN1C(=O)[C@H]2[C@H]3[C@H](O)[C@H](O)CC(=O)[C@@H]3CC[C@H]2C1=O | – | · | · | · | ·
COCCN1C[C@@H](CO)O[C@@H](n2cnc3c(N(C)C)ncnc32)C1 | – | – | – | · | ·
CCCN(CCC)C(=O)CC(c1ccccc1)c1cc(C)ccc1O (configuration not stated) | – | ? | – | ? | –
CCn1c(SCC(=O)N/N=C/c2ccc(OC)c(OC)c2)nc2ccccc21 | – | – | – | – | –
CC/C(=N/NC(=O)c1ccccc1O)c1c(C)[nH]n(-c2ccccc2)c1=O | – | ? | ? | ? | 23.1µM
Cc1ccc(C)c(OCC(=O)NC2CCCCCC2)c1 | – | 13µM | – | ? | –
COc1ccc(CN2C(=O)[C@H]3Cc4c([nH]c5ccccc45)C(C)(C)N3C2=O)cc1 | – | ? | ? | 9.2µM | –
O=C(/C=C/c1ccccc1)NC(NC(=S)Nc1ccc(Cl)cc1)C(Cl)(Cl)Cl (configuration not stated) | ? | ? | ? | 16.4µM | ?
CCOC(=O)c1[nH]c(C)c(CCC(=O)N2CCN(c3ccc(OC)cc3)CC2)c1C | – | – | – | · | ·
COc1cc(OC)cc(-c2c(-c3cccs3)c3cc(-c4cnc(N)nc4)ccc3n2C)c1 | – | ? | ? | 23µM | ?
CC(=O)Nc1cc(C(=O)NCc2ccco2)ccc1Sc1ccc(F)cc1 | – | ? | – | – | –
CCCCCOc1ccc(C(=O)NCC2(c3ccccc3)CCOCC2)cc1 | – | 23.1µM | – | – | –
C=CC[n+]1c(-c2ccc(C)cc2)csc1Nc1c(C)n(C)n(-c2ccccc2)c1=O | – | ? | ? | – | –
O=C(C(=Cc1ccc(F)cc1)c1ccccc1)c1ccc(O)cc1 | – | – | – | ? | –
CC(C)(C)c1cc(C(=O)NNc2cc(C(F)(F)F)ccc2Cl)n(Cc2ccccc2)n1 | ? | ? | ? | 21µM | –
Cc1nc2c(C(=O)NC(C)c3ccccc3)cnn2c(C)c1Cc1ccccc1 (configuration not stated) | – | · | · | · | ·
CC(=O)Nc1ccc2c(c1)nc(CN1CCCC1)n2C | – | – | – | – | –
Cc1cc(Br)ccc1OCCCCN1CCC(C)CC1 | – | ? | – | 7.3µM | ?
Cc1cc(Nc2ccc3c(c2)OCCO3)c2cc(Cl)ccc2n1 | – | 15µM | – | – | –
O=C(NCC1CCCO1)[C@@H]1CSC2c3ccccc3C(=O)N21 (some centres not stated) | – | ? | – | – | –
Cc1cc(NC(=O)C(C)SCC(=O)Nc2nc3c(F)cc(F)cc3s2)no1 (configuration not stated) | – | – | – | – | –
CCOC(=O)N1CCN(c2nc3ccccc3n3cnnc23)CC1 | – | – | – | – | –
C/C(=N\NC(=O)c1c(Br)c(C)nn1C)c1cccc(NC(=O)C2CCC2)c1 | – | – | ? | – | –
SMILES | PINK1 expr mod | KB-V1 MDR tox | KB-3-1 cytotox | MCF10A rerep | SW480 rerep
CCOc1ccc(CCNC(=O)c2cc3c(-c4ccc(OC)c(OC)c4)nn(C)c3s2)cc1OCC | – | 23µM | – | · | ·
COC(=O)c1cc(C(=O)N2CCN(c3ccccc3OC)CC2)cc([N+](=O)[O-])c1 | – | 1.3µM | 1.16µM | 1.16µM | 2.06µM
Cc1ccc(N(NC(=O)C(O)(c2ccccc2)c2ccccc2)C(=O)CCl)cc1 | – | ? | ? | 23.1µM | 18.4µM
O=C(c1ccc(Cl)cc1)N1CCN(c2ccc(F)cc2)CC1 | – | 16µM | – | – | –
COCCOC(=O)C1=C(C)NC(=O)NC1c1cn(-c2ccccc2)nc1-c1cccs1 (configuration not stated) | – | – | – | – | –
CCCOc1cc(C)c(S(=O)(=O)N2CCOCC2)cc1C | · | · | · | – | –
C=CCn1c(C)cc(C(=O)CSc2nc3ccccc3[nH]2)c1C | – | – | – | – | –
O=C(c1ccccc1O)N1N=C(c2ccccc2)CC1(O)C(F)(F)F (configuration not stated) | – | – | – | 20.6µM | ?
CC(C)c1nnc(NC(=O)c2nc(S(=O)(=O)Cc3ccccc3F)ncc2Cl)s1 | – | – | ? | 0.73µM | –
COc1cc2sc3ccc(-c4ccc(CN5CCOCC5)cc4)cc3c(=O)c2cc1OC | – | 13µM | ? | 6.5µM | –
Cc1ccc(/C=C/C(=O)c2c(C)nc3ccccn23)cc1 | – | – | 18µM | ? | ?
COc1ccc(NC(=O)C2Cc3cccc(OC)c3O/C2=N\O)cc1 (configuration not stated) | – | – | ? | – | –
Cc1ccc(N2CCN(C3=NC(=O)C(Cc4ccccc4)S3)CC2)cc1 (configuration not stated) | – | ? | – | – | –
OC(c1cccnc1)c1ccc2c(c1)CN(Cc1cn(-c3ccccc3)nc1-c1ccccc1)CCO2 (configuration not stated) | – | · | · | · | ·
O=C1c2ccccc2S(=O)(=O)c2cc(N3CCN(C(=O)c4ccccc4)CC3)ccc21 | – | – | – | ? | –[9.22 µM]
O=C(O)c1cc(N/N=C/c2ccc3c(c2)OCO3)ccc1Cl | – | – | – | – | –[1.84 µM]
O=C(c1ccc(-c2cccc(C(F)(F)F)c2)o1)N1CCCC(C(F)(F)F)C1 (configuration not stated) | – | – | – | – | ?
COc1ccc(F)cc1CSc1nnnn1-c1ccc(O)cc1 | – | 16.4µM | – | – | –
O=C(CN1CCN(C(=O)C2CC2)CC1)Nc1cc(C(F)(F)F)cc(C(F)(F)F)c1 | – | 21µM | – | – | –
CNC(=O)c1cc(Oc2ccc(NC(=O)Nc3ccc(Cl)c(C(F)(F)F)c3)cc2)ccn1 | – | ? | ? | 16µM | ?
Cc1ccc(OCCCCN2CCc3ccccc3C2)cc1 | – | – | ? | 15µM | –
COc1ccc(OC)c(/C=C2\SC(=S)N(NS(=O)(=O)c3ccccc3)C2=O)c1 | – | – | – | – | –
COc1ccccc1CNc1nc2cc(-c3ccsc3)sc2c(=O)n1C | – | 21µM | ? | · | ·
Cc1ccc(Cl)c(OCCN2CCCC(C)C2)c1 (configuration not stated) | – | ? | – | – | –
Cn1c(SCC(=O)Nc2nc(C(C)(C)C)cs2)nnc1C1CC1 | – | – | – | 6.5µM | –
O=C(/C=C/c1ccc(O)c([N+](=O)[O-])c1)c1ccc2ccccc2c1 | – | – | – | 7.31µM | ?
COc1ccc(C(=O)NC(C)Cc2c[nH]c3ccccc23)cc1 (configuration not stated) | – | – | – | · | ·

Source: PubChem BioAssay
